PPARg SRC-1 ag: promotes SRC-1 coactivator recruitment by human PPARgamma. 200,000 tested, 0.41% active. P37231. activation, % at 8 µM. PPARgamma-SRC-1 coactivator recruitment biochemical assay; in the data active = activation above about 19%;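 note: 0% = DMSO and 100% = reference agonist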
Target sequence (P37231 whole entry, looked up): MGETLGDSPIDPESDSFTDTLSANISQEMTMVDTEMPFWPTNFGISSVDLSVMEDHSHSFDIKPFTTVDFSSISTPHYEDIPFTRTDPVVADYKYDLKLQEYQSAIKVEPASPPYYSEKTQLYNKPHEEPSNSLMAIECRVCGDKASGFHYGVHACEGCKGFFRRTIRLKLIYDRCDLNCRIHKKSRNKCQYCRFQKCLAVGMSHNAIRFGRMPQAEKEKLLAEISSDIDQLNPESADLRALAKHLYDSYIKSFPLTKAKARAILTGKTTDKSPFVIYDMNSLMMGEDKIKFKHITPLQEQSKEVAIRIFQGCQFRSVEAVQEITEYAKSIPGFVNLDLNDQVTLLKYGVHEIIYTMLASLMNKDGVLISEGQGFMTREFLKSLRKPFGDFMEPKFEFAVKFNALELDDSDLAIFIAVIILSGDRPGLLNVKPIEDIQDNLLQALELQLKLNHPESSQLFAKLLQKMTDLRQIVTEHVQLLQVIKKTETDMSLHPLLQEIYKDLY
PPARg SRC-3 ag: PPARgamma-driven SRC-3 recruitment agonism; P37231; activation, % at 8 µM; biochemical PPARgamma/SRC-3 coactivator recruitment assay; 200,000 tested, 0.26% active; in the data active = activation above about 23%;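 note: 0% = DMSO and 100% = reference agonist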
SRC1 TRFRET art: flags TR-FRET format artefacts in PPARgamma SRC-1 recruitment agonist screen; TR-FRET detection artefact counter-screen, emission ratio; hits give high values; TR-FRET ratio at 8 µM; 99,000 tested, 0.34% active; AID 1051; in the data active = TR-FRET ratio above about 2300
PPARg SRC-2 ag: agonists of SRC-2 recruitment by human PPARgamma | P37231 | PPARgamma LBD-SRC-2 recruitment, biochemical | activation, % at 8 µM | 200,000 tested, 0.34% active | AID 1032;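 note: 0% = vehicle and 100% = reference agonist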
SRC3 TRFRET art: TR-FRET artefact, counter-screen to PPARgamma/SRC-3 agonist assay. PPARgamma/SRC-3 format; hits give high values. TR-FRET ratio at 8 µM. 99,000 tested, 0.39% active; in the data active = TR-FRET ratio above about 2000
SRC2 TRFRET art: flags TR-FRET format artefacts in PPARgamma SRC-2 recruitment agonist screen; 200,000 tested, 0.4% active; TR-FRET ratio at 8 µM; TR-FRET artefact counter-screen; hits give high values; AID 1049; in the data active = TR-FRET ratio above about 2000
PPARg SRC2 ag: confirmation of agonists of SRC-2 recruitment by human PPARgamma; shares compounds with PPARg SRC-3 ag; biochemical SRC-2 recruitment by PPARgamma; activation, % at 8 µM; 790 tested, 52% active; AID 1297;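 note: 0% = vehicle alone and 100% = reference agonist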
PPARg SRC1 conf: human PPARgamma SRC-1 recruitment agonism, confirmation; activation, % at 8 µM; PPARgamma–SRC-1 coactivator recruitment biochemical assay; shares compounds with PPARg SRC-3 ag; 790 tested, 43% active; in the data active = activation above about 20%;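 note: 0% = vehicle wells and 100% = reference agonist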
PPARg SRC3 ag: confirmation of agonists of SRC-3 recruitment by human PPARgamma; biochemical PPARgamma-SRC-3 coactivator recruitment, agonist mode; shares compounds with PPARg SRC-3 ag; activation, % at 8 µM; 790 tested, 29% active; in the data active = activation above about 24%;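 note: 0% = vehicle wells and 100% = reference agonist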
Starred values were filed as active, the others as inactive. Rows were chosen to be rich in hits. Some 0.9% of all compounds tested hit in one or more screens of this group. Cut-off read from the data, not from the text of the source, unless noted: active = activation above about 22%; inactive = the rest.

What do the screens show for `COc1ccccc1C1C(C(=O)c2cc3ccccc3o2)=C(O)C(=O)N1CCN(C)C` (configuration not stated)?
PPARg SRC-1 ag: 19.8*; PPARg SRC-3 ag: 25.0; PPARg SRC-2 ag: 16.9; SRC2 TRFRET art: 1988*; PPARg SRC2 ag: 14.1; PPARg SRC1 conf: 13.0; PPARg SRC3 ag: 9.2

Results for CCCCCc1cc(O)c2c(C)cc(=O)oc2c1 ?
PPARg SRC-1 ag: 18.9*; PPARg SRC-3 ag: 20.6; PPARg SRC-2 ag: 14.2; SRC2 TRFRET art: 1926; PPARg SRC2 ag: 15.8; PPARg SRC1 conf: 7.4; PPARg SRC3 ag: 11.8

What do the screens show for `COCCNC(=O)CSc1c2c(nc3ccc(Cl)cc13)CCCC2`?
PPARg SRC-1 ag: 39.1*; PPARg SRC-3 ag: 19.9; SRC1 TRFRET art: 2521*; PPARg SRC-2 ag: 31.2*; SRC3 TRFRET art: 2446*; SRC2 TRFRET art: 2154*; PPARg SRC2 ag: 18.6; PPARg SRC1 conf: 10.1; PPARg SRC3 ag: 12.0

Results for COc1ccc(CCNC(=O)COc2ccc(S(=O)(=O)NC3CCCCC3)cc2Cl)cc1 ?
PPARg SRC-1 ag: -0.8; PPARg SRC-3 ag: 5.0; PPARg SRC-2 ag: 7.2; SRC2 TRFRET art: 1522

What do the screens show for `Cc1cccc(NC(=O)CNC(=O)COc2ccc(-c3ccc(C#N)cc3)cc2)c1C`?
PPARg SRC-1 ag: 26.7*; PPARg SRC-3 ag: 7.5; SRC1 TRFRET art: 2605*; PPARg SRC-2 ag: 11.9; SRC3 TRFRET art: 1717; SRC2 TRFRET art: 1521; PPARg SRC2 ag: 8.4; PPARg SRC1 conf: 7.9; PPARg SRC3 ag: 5.0

Results for CC(=O)c1sc(NC(=O)CCCOc2ccc(Cl)cc2)nc1C ?
PPARg SRC-1 ag: 22.4*; PPARg SRC-3 ag: 20.4; SRC1 TRFRET art: 2292; PPARg SRC-2 ag: 27.5*; SRC3 TRFRET art: 2343*; SRC2 TRFRET art: 2055*; PPARg SRC2 ag: 18.9; PPARg SRC1 conf: 15.8; PPARg SRC3 ag: 11.9

How did S=c1nc(-c2ccccc2Br)[nH][nH]1 do in these assays?
PPARg SRC-1 ag: 1.6; PPARg SRC-3 ag: 12.5; PPARg SRC-2 ag: 4.4; SRC2 TRFRET art: 1310

Results for Cn1c(-c2sc3cc(C(F)(F)F)cnc3c2-c2cccnc2)n[nH]c1=S ?
PPARg SRC-1 ag: 18.8*; PPARg SRC-3 ag: 29.6*; PPARg SRC-2 ag: 18.8; SRC2 TRFRET art: 1633; PPARg SRC2 ag: 71.8*; PPARg SRC1 conf: 56.9*; PPARg SRC3 ag: 44.0*

What do the screens show for `CCn1c(O)c(/C=C2\C=Nc3ccccc32)sc1=Nc1ccccc1`?
PPARg SRC-1 ag: 1.2; PPARg SRC-3 ag: 6.4; PPARg SRC-2 ag: 4.5; SRC2 TRFRET art: 1406

How did CCn1ccnc1CN1CCN(CC(C)C)C(CCO)C1 (configuration not stated) do in these assays?
PPARg SRC-1 ag: 7.3; PPARg SRC-3 ag: -2.0; SRC1 TRFRET art: 1924; PPARg SRC-2 ag: 9.8; SRC3 TRFRET art: 1663; SRC2 TRFRET art: 1561

Results for CCn1c(=O)cc(SCC(=O)N2CCN(C(=O)c3ccco3)CC2)c2ccccc21 ?
PPARg SRC-1 ag: 54.3*; PPARg SRC-3 ag: 62.9*; PPARg SRC-2 ag: 55.5*; SRC2 TRFRET art: 2772*; PPARg SRC2 ag: 33.6*; PPARg SRC1 conf: 20.8*; PPARg SRC3 ag: 23.6

What do the screens show for `CCOc1nc(NCCN2CCOCC2)nc(Nc2ccc([N+](=O)[O-])cc2)n1`?
PPARg SRC-1 ag: 1.9; PPARg SRC-3 ag: -0.1; SRC1 TRFRET art: 1954; PPARg SRC-2 ag: 7.4; SRC3 TRFRET art: 1644; SRC2 TRFRET art: 1624

What do the screens show for `CCOC(=O)c1sc2nc(C)[nH]c(=S)c2c1C`?
PPARg SRC-1 ag: 24.6*; PPARg SRC-3 ag: 19.7; SRC1 TRFRET art: 2663*; PPARg SRC-2 ag: 34.7*; SRC3 TRFRET art: 2353*; SRC2 TRFRET art: 2175*; PPARg SRC2 ag: 30.3*; PPARg SRC1 conf: 23.0*; PPARg SRC3 ag: 20.9

What do the screens show for `Cn1c(=O)cc(OCC(=O)NCCCN2CCN(Cc3ccccc3)CC2)c2ccccc21`?
PPARg SRC-1 ag: 3.4; PPARg SRC-3 ag: 3.6; PPARg SRC-2 ag: 7.6; SRC2 TRFRET art: 1472

What do the screens show for `CCN(C(=O)COC(=O)c1cc(-c2cccc3ccccc23)nc2ccccc12)C1CCS(=O)(=O)C1` (configuration not stated)?
PPARg SRC-1 ag: 11.4; PPARg SRC-3 ag: 10.4; SRC1 TRFRET art: 2115; PPARg SRC-2 ag: 22.2*; SRC3 TRFRET art: 2078*; SRC2 TRFRET art: 1710; PPARg SRC2 ag: 9.6; PPARg SRC1 conf: 7.5; PPARg SRC3 ag: 5.4

Results for O=c1c2ccccc2ncn1CCCCOc1ccc(Br)cc1 ?
PPARg SRC-1 ag: 7.5; PPARg SRC-3 ag: 0.6; SRC1 TRFRET art: 1813; PPARg SRC-2 ag: 1.3; SRC3 TRFRET art: 1469; SRC2 TRFRET art: 1400

How did COc1ccc(-c2nc(SCC(=O)NC3CCCC3)c(-c3ccc(OC)cc3)[nH]2)cc1 do in these assays?
PPARg SRC-1 ag: 6.7; PPARg SRC-3 ag: 10.5; SRC1 TRFRET art: 1827; PPARg SRC-2 ag: 24.0*; SRC3 TRFRET art: 1994; SRC2 TRFRET art: 1685; PPARg SRC2 ag: 1.2; PPARg SRC1 conf: 2.2; PPARg SRC3 ag: -0.6

What do the screens show for `Cc1nnc(N2C(=O)C(O)=C(C(=O)c3ccco3)C2c2ccc(F)cc2)s1` (configuration not stated)?
PPARg SRC-1 ag: 27.9*; PPARg SRC-3 ag: 49.5*; PPARg SRC-2 ag: 38.1*; SRC2 TRFRET art: 2061*; PPARg SRC2 ag: 41.1*; PPARg SRC1 conf: 32.4*; PPARg SRC3 ag: 28.2*

How did COc1ccc(CC(=O)Nc2nc(-c3cc(OC)ccc3OC)cs2)cc1 do in these assays?
PPARg SRC-1 ag: 0.2; PPARg SRC-3 ag: 3.6; SRC1 TRFRET art: 1968; PPARg SRC-2 ag: 2.0; SRC3 TRFRET art: 1551; SRC2 TRFRET art: 1470

Results for CSC1=NSC2=NC(=O)/C(=C\c3coc4ccccc4c3=O)C(=N)N12 ?
PPARg SRC-1 ag: 24.6*; PPARg SRC-3 ag: 28.5*; SRC1 TRFRET art: 1656; PPARg SRC-2 ag: 14.8; SRC3 TRFRET art: 1493; SRC2 TRFRET art: 1437; PPARg SRC2 ag: 9.2; PPARg SRC1 conf: 9.7; PPARg SRC3 ag: 21.7

What do the screens show for `O=C(Nc1ccc2oc(-c3ccncc3)nc2c1)c1ccccc1F`?
PPARg SRC-1 ag: 48.8*; PPARg SRC-3 ag: 39.5*; PPARg SRC-2 ag: 46.8*; SRC2 TRFRET art: 1409; PPARg SRC2 ag: 2.3; PPARg SRC1 conf: -0.1; PPARg SRC3 ag: 0.5

How did CCN(CC)CCN1C(=O)C(O)=C(C(=O)c2sc(C)nc2C)C1c1cccnc1 (configuration not stated) do in these assays?
PPARg SRC-1 ag: -12.7; PPARg SRC-3 ag: 4.3; PPARg SRC-2 ag: 1.5; SRC2 TRFRET art: 1457

Results for CCOC(=O)CC(=O)CSc1ncnc2c1oc1ccccc12 ?
PPARg SRC-1 ag: 96.5*; PPARg SRC-3 ag: 138.2*; PPARg SRC-2 ag: 87.2*; SRC2 TRFRET art: 3929*; PPARg SRC2 ag: 55.1*; PPARg SRC1 conf: 36.0*; PPARg SRC3 ag: 37.0*
